The source of these data is PubChem BioAssay (EPA / NIEHS).

For assay [1], the target named is D(1A) dopamine receptor (Homo sapiens) (UniProt P21728). Nature of the assay: NVS_GPCR_hDRD1: NovaScreen (NVS) G Protein-Coupled Receptor Assay for human Dopamine Receptor D1 (DRD1) (AID 2283269). Summed up:
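HEK293-derived receptor preparation; radioligand competitive displacement; 1 h; filtration + scintillation counting. DMSO = negative control/baseline. Primary: 25 uM, duplicate; secondary: concentration–response for actives.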

Assay [2] concerns the target Muscarinic acetylcholine receptor M2 (Homo sapiens) (UniProt P08172). Nature of the assay: NVS_GPCR_hM2: NovaScreen (NVS) G Protein-Coupled Receptor Assay for human Muscarinic, M2 Receptor (AID 2283273). Summed up: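 Radioligand displacement on human M2 receptor membranes from CHO cells, 1 h incubation, filtration with scintillation counting. Primary screen in duplicate at 25 uM; actives retested in concentration series; loss of signal fitted versus DMSO.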

The target of assay [3] is human Adenosine A2a Receptor (AdoRA2a), ADORA2A (gene 135) (UniProt P29274). Nature of the assay: NVS_GPCR_hAdoRA2a: NovaScreen (NVS) G Protein-Coupled Receptor Assay for human Adenosine A2a Receptor (AdoRA2a) (AID 2283256). The gist of the method:
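Radioligand displacement on HEK293-derived membrane protein, cell-free; filter-based scintillation counting 1.5 hours after dosing, loss of signal vs DMSO. Single-point duplicate screen at 25 uM, actives retested in concentration series.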

For assay [4], the target named is Sodium channel protein type 1 subunit alpha (Rattus norvegicus) (UniProt P04774). The experiment in a line: NVS_IC_rNaCh_site2: NovaScreen (NVS) Ion Channel Assay for rat Sodium Channel, Site 2 (NaCh) (AID 2283322).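 Note: hit means loss of radioligand binding signal relative to DMSO so AC50 marks displacement.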 The gist of the method: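 Membranes: rat forebrain. Format: competitive radioligand displacement, filter separation, scintillation readout, 1 h exposure. Primary screen in duplicate at 25 uM; actives retested in concentration series.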

Assay [5] deals with human Thromboxane A2 Receptor (TXA2), TBXA2R (gene 6915) (UniProt P21731). Nature of the assay: NVS_GPCR_hTXA2: NovaScreen (NVS) G Protein-Coupled Receptor Assay for human Thromboxane A2 Receptor (TXA2) (AID 2283282).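 Note: actives reduce bound radioligand signal relative to DMSO baseline.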 The gist of the method: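 Human platelet-derived receptor preparation incubated with test chemical and radiolabelled ligand for 1 hour, cell-free. Bound label was separated by filtration and counted; displacement relative to DMSO controls gave activity, screened at 25 uM, then titrated.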
human Thromboxane A2 Receptor (TXA2), TBXA2R (gene 6915), sequence (P21731 whole entry, looked up): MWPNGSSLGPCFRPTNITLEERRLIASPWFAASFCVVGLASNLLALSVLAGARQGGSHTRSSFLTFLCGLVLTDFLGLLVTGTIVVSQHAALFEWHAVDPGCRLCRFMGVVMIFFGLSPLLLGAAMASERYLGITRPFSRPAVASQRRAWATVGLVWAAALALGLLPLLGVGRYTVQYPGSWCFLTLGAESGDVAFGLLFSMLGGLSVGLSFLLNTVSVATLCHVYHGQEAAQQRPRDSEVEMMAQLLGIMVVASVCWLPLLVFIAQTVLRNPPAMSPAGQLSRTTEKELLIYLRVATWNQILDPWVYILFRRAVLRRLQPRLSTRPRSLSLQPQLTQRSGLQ

For assay [6], the target named is bovine Estrogen Receptor (ER), ESR1 (gene 407238) (UniProt P49884). The experiment in a line: NVS_NR_bER: NovaScreen (NVS) Nuclear Receptor Binding Assay for bovine Estrogen Receptor (ER) (AID 2283345).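 Note: actives lower the bound radioligand count which means they displace the ER ligand.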 Summed up:
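Scintillation counting of displaced radioligand gave the readout; bovine uterine membrane extract supplied the receptor. Measured 18 h post-dose, normalized to DMSO baseline. Single 25 uM duplicate screen preceded concentration-response follow-up.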

Assay [7] concerns the target Estrogen receptor (Homo sapiens) (UniProt P03372). The experiment in a line: NVS_NR_hER: NovaScreen (NVS) Nuclear Receptor Binding Assay for human Estrogen Receptor (ER) (AID 2283348). The gist of the method:
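Radioligand competitive displacement binding to estrogen receptor from MCF7 extract, cell-free; 18 h after dosing, scintillation read-out. Primary screen in duplicate at 25 uM; actives followed up in concentration series; loss of signal vs DMSO.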

The target is the same in assay [8]. The experiment in a line: OT_ER_ERaERa_1440: Odyssey Thera (OT) 24-hour HEK293T Protein-Complementation Assay for Estrogen Receptor-alpha/-alpha Homodimer (AID 2283349).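 Note: hits raise fluorescence above DMSO for agonists and antagonists alike.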 The gist of the method:
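HEK293T cells stably expressing the human ER alpha ligand-binding domain (aa 310-547) as a homodimer PCA were dosed for 24 hours. Fluorescence intensity was read by laser scanning cytometry, and gain of signal was fitted relative to DMSO vehicle.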

Assay [9] addresses guinea pig Opioid, Kappa 1 Receptor (OpiateK), OPRK1 (gene 100135587) (UniProt P41144). The experiment in a line: NVS_GPCR_gOpiateK: NovaScreen (NVS) G Protein-Coupled Receptor Assay for guinea pig Opioid, Kappa 1 Receptor (OpiateK) (AID 2283252).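 Note: active means reduced radioligand binding relative to DMSO.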 Summed up: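 Guinea pig cerebellar membranes, radioligand displacement with filter-based scintillation counting, 2 h after dosing. Primary screen single concentration 25 uM in duplicate; actives retested in concentration series; loss of binding fitted versus DMSO.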

Assay [10] has as its target rat Thyrotropin Releasing Hormone Receptor (TRH), Trhr (gene 25570) (UniProt Q01717). The experiment in a line: NVS_GPCR_rTRH: NovaScreen (NVS) G Protein-Coupled Receptor Assay for rat Thyrotropin Releasing Hormone Receptor (TRH) (AID 2283329).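 Note: hit means lower bound tracer signal versus DMSO baseline.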 Summed up: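 Rat forebrain membrane prep, radioligand displacement, filter scintillation readout at 4 h. Single conc 25 uM, duplicate; actives retested as concentration series. DMSO = negative control/baseline.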

Assay [11] has as its target rat Peripheral-type Benzodiazepine Receptor (PBR), Tspo (gene 24230) (UniProt P16257). Nature of the assay: NVS_MP_rPBR: NovaScreen (NVS) Membrane Protein Assay for rat Peripheral-type Benzodiazepine Receptor (PBR) (AID 2283335). Summed up: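 Rat kidney membranes; radioligand binding with displacement, filter-based scintillation counting, 1 h incubation. Primary screen in duplicate at 25 uM, actives followed in concentration series; loss of binding vs DMSO.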

Assay [12] can be described thus: NVS_IC_rCaBTZCHL: NovaScreen (NVS) Ion Channel Assay for Calcium Channel, Type L, Benzothiazepine Site (CaBTZCHL) (AID 2283337). Summed up:
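Radioligand displacement at the benzothiazepine site using rat cortical membranes; bound label measured by filtration and scintillation counting 1.5 h after dosing. Single-point 25 uM in duplicate, then concentration series; DMSO baseline.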

Assay [13] addresses human Opioid Receptor Mu (Opiate Mu), OPRM1 (gene 4988) (UniProt P35372). Nature of the assay: NVS_GPCR_hOpiate_mu: NovaScreen (NVS) G Protein-Coupled Receptor Assay for human Opioid Receptor Mu (Opiate Mu) (AID 2283290).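 Note: hits lower bound tracer signal versus DMSO meaning displacement of the ligand.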 Summed up:
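CHO-derived receptor protein, cell-free; radioligand displacement, filtration + scintillation counting, read at 2.5 h. DMSO = negative control/baseline. Primary: 25 uM single conc, duplicate; secondary: concentration series.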

Assay [14] addresses human Neurokinin, NK2 Receptor, TACR2 (gene 6865) (UniProt P21452). Nature of the assay: NVS_GPCR_hNK2: NovaScreen (NVS) G Protein-Coupled Receptor Assay for human Neurokinin, NK2 Receptor (AID 2283278).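 Note: actives reduce bound radioligand signal relative to DMSO baseline.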 Summed up:
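Filter-based scintillation counting measured radioligand bound to receptor extracted from CHO cells, 4 hours after compound addition. Chemicals screened first at 25 uM in duplicate, with actives retested in concentration series relative to DMSO.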

The target in assay [15] is chimpanzee Androgen Receptor (AR), AR (gene 747460) (UniProt O97775). The experiment in a line: NVS_NR_cAR: NovaScreen (NVS) Nuclear Receptor Binding Assay for chimpanzee Androgen Receptor (AR) (AID 2283346).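 Note: a loss of bound radioligand signal versus DMSO counts as binding.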 Summed up: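 Radioligand binding to chimpanzee AR expressed in Sf9/Sf21 cells, cell-free, measured 72 h after dosing by lysate-based scintillation counting. Loss of signal vs DMSO; initial duplicate screen at 25 uM, actives retested in concentration series.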
chimpanzee Androgen Receptor (AR), AR (gene 747460), sequence (O97775 whole entry, looked up): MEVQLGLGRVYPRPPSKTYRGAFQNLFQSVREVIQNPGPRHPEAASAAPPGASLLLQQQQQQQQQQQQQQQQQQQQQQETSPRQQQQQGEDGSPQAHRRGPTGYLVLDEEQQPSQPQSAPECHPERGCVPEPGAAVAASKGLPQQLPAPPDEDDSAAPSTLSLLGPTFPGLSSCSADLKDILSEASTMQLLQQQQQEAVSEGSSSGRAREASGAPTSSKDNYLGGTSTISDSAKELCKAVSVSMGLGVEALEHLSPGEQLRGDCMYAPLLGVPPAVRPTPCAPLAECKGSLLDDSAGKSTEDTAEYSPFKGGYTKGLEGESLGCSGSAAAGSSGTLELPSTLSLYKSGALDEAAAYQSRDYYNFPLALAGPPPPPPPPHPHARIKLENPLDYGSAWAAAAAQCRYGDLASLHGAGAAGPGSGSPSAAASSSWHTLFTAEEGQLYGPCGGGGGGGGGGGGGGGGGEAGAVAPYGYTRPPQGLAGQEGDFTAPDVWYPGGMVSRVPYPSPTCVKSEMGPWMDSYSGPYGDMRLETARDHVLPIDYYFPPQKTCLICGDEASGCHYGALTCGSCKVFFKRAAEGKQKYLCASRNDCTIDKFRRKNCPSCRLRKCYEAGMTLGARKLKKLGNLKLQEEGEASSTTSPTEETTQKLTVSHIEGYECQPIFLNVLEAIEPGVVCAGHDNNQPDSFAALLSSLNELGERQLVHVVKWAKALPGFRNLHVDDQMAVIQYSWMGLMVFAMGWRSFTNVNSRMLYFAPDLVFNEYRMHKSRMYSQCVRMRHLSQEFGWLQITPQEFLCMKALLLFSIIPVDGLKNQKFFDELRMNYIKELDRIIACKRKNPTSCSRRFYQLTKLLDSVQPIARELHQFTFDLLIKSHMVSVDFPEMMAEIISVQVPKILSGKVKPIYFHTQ

Values joined by “and” are separate entries in the source; they are usually repeats but may differ in a detail not shown here. Equal values may be shown once. Inconclusive results are not listed. Active and inactive are the calls of the source. Rule for the calls: active = hit-call score of the fitted dose curve at least 0.9, where 1 is the maximum; inconclusive = response in the unintended direction; inactive = score below 0.9.

rat Thyrotropin Releasing Hormone Receptor (TRH), Trhr (gene 25570), sequence (Q01717 whole entry, looked up): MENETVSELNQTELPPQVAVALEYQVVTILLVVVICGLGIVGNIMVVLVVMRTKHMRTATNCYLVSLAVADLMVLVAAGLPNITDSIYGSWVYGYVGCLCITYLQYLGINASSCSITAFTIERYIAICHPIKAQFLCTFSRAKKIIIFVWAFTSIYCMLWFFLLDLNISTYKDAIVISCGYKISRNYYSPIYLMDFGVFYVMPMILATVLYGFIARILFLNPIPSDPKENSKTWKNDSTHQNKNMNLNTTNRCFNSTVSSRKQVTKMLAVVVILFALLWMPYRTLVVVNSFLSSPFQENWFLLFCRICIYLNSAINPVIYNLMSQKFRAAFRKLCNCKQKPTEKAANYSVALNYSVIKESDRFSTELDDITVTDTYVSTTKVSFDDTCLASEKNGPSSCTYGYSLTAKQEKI
rat Peripheral-type Benzodiazepine Receptor (PBR), Tspo (gene 24230), sequence (P16257 whole entry, looked up): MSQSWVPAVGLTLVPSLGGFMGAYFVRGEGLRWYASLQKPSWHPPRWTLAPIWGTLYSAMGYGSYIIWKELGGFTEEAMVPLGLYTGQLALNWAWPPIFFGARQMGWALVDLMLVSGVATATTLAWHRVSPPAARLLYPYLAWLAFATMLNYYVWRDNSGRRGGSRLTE
Muscarinic acetylcholine receptor M2 (Homo sapiens), sequence (P08172 whole entry, looked up): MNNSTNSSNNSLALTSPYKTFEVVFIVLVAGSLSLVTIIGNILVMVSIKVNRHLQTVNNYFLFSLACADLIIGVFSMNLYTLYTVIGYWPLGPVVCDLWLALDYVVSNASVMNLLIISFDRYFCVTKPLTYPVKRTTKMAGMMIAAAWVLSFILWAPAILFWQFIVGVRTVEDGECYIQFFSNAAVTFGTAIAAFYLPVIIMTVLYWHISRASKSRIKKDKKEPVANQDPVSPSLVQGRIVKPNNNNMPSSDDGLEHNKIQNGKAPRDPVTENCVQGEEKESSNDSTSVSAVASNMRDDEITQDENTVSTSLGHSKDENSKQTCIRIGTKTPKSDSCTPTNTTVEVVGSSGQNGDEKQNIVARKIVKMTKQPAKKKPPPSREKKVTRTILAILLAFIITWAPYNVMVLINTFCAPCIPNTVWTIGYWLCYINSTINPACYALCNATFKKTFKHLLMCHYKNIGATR
bovine Estrogen Receptor (ER), ESR1 (gene 407238), sequence (P49884 whole entry, looked up): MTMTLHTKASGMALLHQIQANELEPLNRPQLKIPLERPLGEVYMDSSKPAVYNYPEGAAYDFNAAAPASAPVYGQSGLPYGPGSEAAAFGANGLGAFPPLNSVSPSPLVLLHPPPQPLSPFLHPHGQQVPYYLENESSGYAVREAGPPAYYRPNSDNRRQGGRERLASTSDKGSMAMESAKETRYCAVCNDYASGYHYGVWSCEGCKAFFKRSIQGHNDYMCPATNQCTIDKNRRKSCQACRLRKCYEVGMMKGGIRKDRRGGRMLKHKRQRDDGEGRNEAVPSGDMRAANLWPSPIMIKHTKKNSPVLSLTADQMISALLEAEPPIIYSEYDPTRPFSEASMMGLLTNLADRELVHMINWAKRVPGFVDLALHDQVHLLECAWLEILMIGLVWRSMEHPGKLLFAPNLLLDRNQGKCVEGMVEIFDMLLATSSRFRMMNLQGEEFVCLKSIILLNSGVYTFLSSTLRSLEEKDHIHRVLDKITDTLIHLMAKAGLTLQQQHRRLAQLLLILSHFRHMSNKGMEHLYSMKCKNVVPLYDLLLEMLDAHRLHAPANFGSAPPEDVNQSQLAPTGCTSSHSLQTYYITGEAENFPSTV
Estrogen receptor (Homo sapiens), sequence (P03372 whole entry, looked up): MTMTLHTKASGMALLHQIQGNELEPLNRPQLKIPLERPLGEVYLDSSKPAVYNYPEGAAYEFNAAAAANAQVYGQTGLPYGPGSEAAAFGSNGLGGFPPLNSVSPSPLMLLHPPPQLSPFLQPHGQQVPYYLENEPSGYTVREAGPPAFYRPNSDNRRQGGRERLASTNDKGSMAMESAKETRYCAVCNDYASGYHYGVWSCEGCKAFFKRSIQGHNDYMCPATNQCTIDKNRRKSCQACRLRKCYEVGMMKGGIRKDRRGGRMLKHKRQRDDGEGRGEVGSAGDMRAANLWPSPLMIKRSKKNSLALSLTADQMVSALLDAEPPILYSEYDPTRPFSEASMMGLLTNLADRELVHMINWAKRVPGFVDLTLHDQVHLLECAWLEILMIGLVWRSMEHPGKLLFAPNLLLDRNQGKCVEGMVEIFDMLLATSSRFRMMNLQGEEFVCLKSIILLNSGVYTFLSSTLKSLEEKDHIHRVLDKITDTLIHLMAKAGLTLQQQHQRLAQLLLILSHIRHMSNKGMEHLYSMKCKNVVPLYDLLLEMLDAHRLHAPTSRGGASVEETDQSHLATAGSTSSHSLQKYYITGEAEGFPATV
human Opioid Receptor Mu (Opiate Mu), OPRM1 (gene 4988), sequence (P35372 whole entry, looked up): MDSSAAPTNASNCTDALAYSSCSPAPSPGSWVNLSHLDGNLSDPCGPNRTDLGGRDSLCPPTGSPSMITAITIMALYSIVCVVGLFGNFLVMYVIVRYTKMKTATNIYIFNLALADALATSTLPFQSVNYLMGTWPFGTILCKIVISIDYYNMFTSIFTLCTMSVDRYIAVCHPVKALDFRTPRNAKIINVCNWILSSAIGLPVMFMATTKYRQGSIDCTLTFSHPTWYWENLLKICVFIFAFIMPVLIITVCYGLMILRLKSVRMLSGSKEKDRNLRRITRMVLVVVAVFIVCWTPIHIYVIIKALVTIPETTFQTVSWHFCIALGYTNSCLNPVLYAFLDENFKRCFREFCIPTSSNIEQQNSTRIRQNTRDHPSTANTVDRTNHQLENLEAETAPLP
D(1A) dopamine receptor (Homo sapiens), sequence (P21728 whole entry, looked up): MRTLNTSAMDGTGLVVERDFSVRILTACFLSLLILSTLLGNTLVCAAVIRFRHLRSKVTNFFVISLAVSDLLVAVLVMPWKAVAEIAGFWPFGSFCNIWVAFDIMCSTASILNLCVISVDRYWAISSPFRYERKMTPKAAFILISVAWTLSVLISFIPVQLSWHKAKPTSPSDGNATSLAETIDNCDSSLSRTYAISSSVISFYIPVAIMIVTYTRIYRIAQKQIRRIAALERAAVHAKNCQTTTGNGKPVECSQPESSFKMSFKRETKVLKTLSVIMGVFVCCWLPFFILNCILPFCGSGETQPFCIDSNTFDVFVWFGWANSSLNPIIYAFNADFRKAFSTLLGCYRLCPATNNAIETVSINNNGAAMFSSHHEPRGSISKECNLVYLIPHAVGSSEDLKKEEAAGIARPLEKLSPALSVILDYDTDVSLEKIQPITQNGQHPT
human Neurokinin, NK2 Receptor, TACR2 (gene 6865), sequence (P21452 whole entry, looked up): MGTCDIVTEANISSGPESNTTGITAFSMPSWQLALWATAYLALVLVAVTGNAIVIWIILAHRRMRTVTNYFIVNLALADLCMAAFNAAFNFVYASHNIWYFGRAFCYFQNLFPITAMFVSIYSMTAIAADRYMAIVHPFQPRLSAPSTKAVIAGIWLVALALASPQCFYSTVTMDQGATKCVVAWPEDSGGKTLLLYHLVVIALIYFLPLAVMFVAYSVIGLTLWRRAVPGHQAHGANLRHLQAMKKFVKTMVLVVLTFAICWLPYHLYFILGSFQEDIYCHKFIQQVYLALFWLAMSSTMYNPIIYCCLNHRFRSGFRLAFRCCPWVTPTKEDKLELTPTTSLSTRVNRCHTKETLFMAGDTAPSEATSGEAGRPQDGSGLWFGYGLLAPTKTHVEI

Turning to `CCCCNC(=O)NS(=O)(=O)c1ccc(C)cc1`, in assay [1], the result was inactive. On to `COC(=O)OC`, for which the result in [2] was inactive. What is called AC50 is the concentration at which the activity in the assay is half-maximal. Turning to `O=C(O)C[C@H](O)C[C@H](O)/C=C/c1c(C2CC2)nc2ccccc2c1-c1ccc(F)cc1`, the compound was classed as inactive in assay [3]. Further, the AC50 in [4] is 3550 nM (active). Consider `CCCCCCCCC=O`, for which the outcome in assay [5], in assay [6], in assay [7] and in assay [8] was inactive. Turning to `CC(C)(CO)[N+](=O)[O-]`, the call in assay [2] was inactive.

`Nc1cc(N)cc(C(=O)O)c1`: in assay [2], the AC50 was 38100 nM (active). On to `CC1COc2ccccc2N1C(=O)C(Cl)Cl` (centres undefined), for which the call in assay [9], in assay [10], in assay [12] and in assay [8] was inactive. In addition, the AC50 in assay [11] was 11 µM (active) and 9.31 µM (active); in assay [6], 588 nM (active); in assay [7], 62.7 nM (active).

As for `CCc1c(C)cc(N)c(CC)c1N`, the AC50 in assay [13] was 13000 nM (active). Turning to `O=C1OC2(c3cc(Br)c(O)c(Br)c3Oc3c2cc(Br)c(O)c3Br)c2c(Cl)c(Cl)c(Cl)c(Cl)c21`, the AC50 in [1] was 423 nM (active); in assay [14], 1270 nM (active); in assay [13], 96.1 nM (active). Further, the outcome in assay [15] was inactive. On to `CCCCOCCOCCOCCOCCO`, for which the result in assay [5] and in assay [8] was inactive. As to `C=CC(=O)OCC(O)COc1ccccc1` (centres undefined), the result in [6] was inactive. Turning to `CC(C)=CCO`, in assay [6], the call was inactive. As for `Nc1cccc(S(=O)(=O)c2cccc(N)c2)c1`, the compound was called inactive in assay [6]. Take `CN(C)c1ccc(O)c2c1C[C@H]1C[C@H]3[C@H](N(C)C)C(=O)C(C(N)=O)=C(O)[C@@]3(O)C(=O)C1=C2O`: in assay [6], the result was inactive. `CCCC/C=C\CCCCCCCCCC=O`: in [10], the compound was classed as inactive. Regarding `O=C(Cl)c1cccc(C(=O)Cl)c1`, in assay [10], the compound was classed as inactive. Turning to `CCCCCCCCCCC(CO)CCCCCCCC` (centres undefined), in [11], the result was inactive.

Turning to `OCCN1CCNCC1`, the compound was classed as inactive in assay [10] and in assay [8]. For the compound `CC(C)(C#N)c1cc(Cn2cncn2)cc(C(C)(C)C#N)c1`, in [10], the compound was classed as inactive. Consider `C=C(C)C(=O)O`, for which the compound was called inactive in assay [10] and in assay [8].

As to `Cc1cccc(C)c1C`, the result in [4] was inactive. On to `CN(C)CCCN`, for which the call in assay [10] and in assay [8] was inactive.
